# Data published in PubChem BioAssay (EPA / NIEHS).
# Records with an inconclusive call do not appear. Active and inactive are the calls of the source. The calls were made as follows, unless noted: active = hit-call score of the fitted dose curve at least 0.9, where 1 is the maximum; inactive = score below 0.9.
# Tests used:
# [1] = ATG_TAL_CIS: Attagene CIS-FACTORIAL HepG2 Assay for human TAL Basal Promoter (AID 2282966); conditions: HepG2 Attagene cis-factorial TAL promoter reporter; actives raise or lower the signal;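 also: background control endpoint measuring basal TAL promoter reporter mRNA not a specific factor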
# Summary of the method: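 RT-PCR plus capillary electrophoresis quantifies reporter mRNA induction in transiently transfected HepG2 cells after 24 h chemical treatment. DMSO serves as negative control and baseline for bidirectional fitting.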
# [2] = ATG_VDRE_CIS: Attagene CIS-FACTORIAL HepG2 Assay for human Vitamin D Receptor Element (VDRE) (AID 2282968); conditions: HepG2 VDRE cis-reporter transcription, actives raise or lower the signal
# Summary of the method: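 Cell-based multiplexed reporter format in human liver HepG2 cells, 24 h post-dose. Fluorescence from capillary electrophoresis of reporter cDNA gives the signal, with DMSO as negative control and baseline.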
# [3] = target: X-box-binding protein 1 (Homo sapiens) (UniProt P17861); experiment: ATG_Xbp1_CIS: Attagene CIS-FACTORIAL HepG2 Assay for human X-box Binding Protein 1 (XBP1) (AID 2282972); conditions: HepG2 XBP1 cis-element reporter, Attagene multiplex; actives raise or lower the signal
# Sequence of X-box-binding protein 1 (Homo sapiens) (P17861 whole entry, looked up): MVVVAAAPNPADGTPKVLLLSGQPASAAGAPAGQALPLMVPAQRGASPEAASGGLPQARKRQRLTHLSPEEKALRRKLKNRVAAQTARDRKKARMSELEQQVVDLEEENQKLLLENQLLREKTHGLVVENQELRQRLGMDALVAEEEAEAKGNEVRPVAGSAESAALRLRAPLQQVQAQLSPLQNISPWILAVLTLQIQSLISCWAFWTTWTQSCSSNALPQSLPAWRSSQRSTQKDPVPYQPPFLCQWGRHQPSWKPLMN
# Summary of the method: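 HepG2 cells transiently transfected with multiple cis-element reporter units report endogenous TF activity; 24 h exposure, then reporter mRNA measured by RT-PCR, 6-FAM labelling, HpaI digestion and capillary electrophoresis. Bidirectional fitting versus DMSO.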
# [4] = ATG_GAL4_TRANS: Attagene TRANS-FACTORIAL HepG2 Assay for GAL4 (Internal Marker) (AID 2282976; active = hit-call score of the fitted dose curve at least 0.9, where 1 is the maximum); conditions: HepG2 Attagene TRANS GAL4 internal marker reporter
# Summary of the method: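 In transfected human HepG2 liver cells dosed 24 h, GAL4 reporter mRNA serves as a baseline marker. Detection by RT-PCR with fluorescent capillary electrophoresis, activity fitted upward relative to DMSO.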
# [5] = ATG_M_19_TRANS: Attagene TRANS-FACTORIAL HepG2 Assay for M19 Transcription Factor (Internal Marker) (AID 2282974; active = hit-call score of the fitted dose curve at least 0.9, where 1 is the maximum); conditions: HepG2 Attagene TRANS-FACTORIAL M19 internal marker reporter
# Summary of the method: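 Multiplexed TRANS format: HepG2 liver cells bearing transient GAL4-UAS reporter units, chemical treatment 24 h, reporter transcripts quantified by RT-PCR plus capillary electrophoresis. DMSO defines baseline.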
# [6] = target: Nuclear receptor subfamily 1 group I member 3 (Homo sapiens) (UniProt Q14994); experiment: ATG_CAR_TRANS: Attagene TRANS-FACTORIAL HepG2 Assay for human Constitutive Androstane Receptor (CAR) (AID 2282969; active = hit-call score of the fitted dose curve at least 0.9, where 1 is the maximum;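 also: activators raise reporter mRNA above DMSO so AC50 marks induction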); conditions: HepG2 Attagene TRANS-FACTORIAL CAR reporter
# Sequence of Nuclear receptor subfamily 1 group I member 3 (Homo sapiens) (Q14994 whole entry, looked up, the tested form may be a part): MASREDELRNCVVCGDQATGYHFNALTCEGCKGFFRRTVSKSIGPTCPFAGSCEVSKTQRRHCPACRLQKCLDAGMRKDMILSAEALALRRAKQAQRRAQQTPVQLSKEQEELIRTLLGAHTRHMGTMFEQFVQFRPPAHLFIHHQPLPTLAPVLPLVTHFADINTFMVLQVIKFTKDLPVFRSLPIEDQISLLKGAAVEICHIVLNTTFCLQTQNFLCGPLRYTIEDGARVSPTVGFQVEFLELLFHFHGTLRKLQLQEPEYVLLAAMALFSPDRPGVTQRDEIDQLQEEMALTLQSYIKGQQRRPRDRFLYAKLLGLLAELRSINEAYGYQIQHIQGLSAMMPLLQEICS
# Summary of the method: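 HepG2 cells transiently transfected with GAL4-UAS reporter units; TRANS format reads activity of exogenous chimeric NR-Gal4 protein. After 24 h dosing, reporter mRNA quantified by RT-PCR, 6-FAM labelling and capillary electrophoresis; gain of signal fitted against DMSO.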
# [7] = target: Steroid hormone receptor ERR1 (Homo sapiens) (UniProt P11474); experiment: ATG_ERRa_TRANS: Attagene TRANS-FACTORIAL HepG2 Assay for human Estrogen-Related Receptor alpha (ERRa) (AID 2282971; active = hit-call score of the fitted dose curve at least 0.9, where 1 is the maximum); conditions: HepG2 Attagene TRANS reporter, ERRa transactivation
# Sequence of Steroid hormone receptor ERR1 (Homo sapiens) (P11474 whole entry, looked up, the tested form may be a part): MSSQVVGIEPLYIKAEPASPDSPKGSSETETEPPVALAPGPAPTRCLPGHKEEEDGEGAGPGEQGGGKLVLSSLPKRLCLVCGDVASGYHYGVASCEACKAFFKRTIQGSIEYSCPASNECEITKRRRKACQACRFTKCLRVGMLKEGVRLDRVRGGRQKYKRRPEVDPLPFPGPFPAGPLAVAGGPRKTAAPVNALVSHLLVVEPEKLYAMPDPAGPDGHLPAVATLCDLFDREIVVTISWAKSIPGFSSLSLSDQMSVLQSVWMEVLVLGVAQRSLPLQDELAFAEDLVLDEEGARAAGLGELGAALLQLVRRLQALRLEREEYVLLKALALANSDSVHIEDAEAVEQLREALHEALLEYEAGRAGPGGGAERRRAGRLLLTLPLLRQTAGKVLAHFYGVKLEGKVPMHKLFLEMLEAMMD
# Summary of the method: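 Reporter transcripts from ERRa-Gal4 chimera activity measured in transiently transfected human HepG2 cells 24 hours after dosing, using RT-PCR with 6-FAM primer extension, HpaI digestion and capillary electrophoresis; DMSO is baseline.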
# [8] = target: Estrogen-related receptor gamma (Homo sapiens) (UniProt P62508); experiment: ATG_ERRg_TRANS: Attagene TRANS-FACTORIAL HepG2 Assay for human Estrogen-Related Receptor gamma (ERRg) (AID 2282977; active = hit-call score of the fitted dose curve at least 0.9, where 1 is the maximum;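 also: hits increase reporter signal over DMSO so potencies reflect activators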); conditions: HepG2 Attagene TRANS reporter, ERRg transactivation
# Sequence of Estrogen-related receptor gamma (Homo sapiens) (P62508 whole entry, looked up, the tested form may be a part): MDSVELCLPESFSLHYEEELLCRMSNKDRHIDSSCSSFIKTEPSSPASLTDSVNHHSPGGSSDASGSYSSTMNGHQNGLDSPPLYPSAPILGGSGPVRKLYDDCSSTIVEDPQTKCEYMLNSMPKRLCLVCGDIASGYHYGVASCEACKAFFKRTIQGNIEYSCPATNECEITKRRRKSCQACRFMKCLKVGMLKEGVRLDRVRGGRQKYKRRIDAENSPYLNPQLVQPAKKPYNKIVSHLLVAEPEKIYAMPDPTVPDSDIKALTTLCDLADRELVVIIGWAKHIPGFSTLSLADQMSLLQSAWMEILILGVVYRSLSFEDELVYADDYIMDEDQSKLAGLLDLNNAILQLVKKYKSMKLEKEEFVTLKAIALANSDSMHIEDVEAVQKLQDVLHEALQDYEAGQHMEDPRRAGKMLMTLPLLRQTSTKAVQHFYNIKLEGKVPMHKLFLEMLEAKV
# Summary of the method: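 Transient HepG2 transfectants, 24 h compound exposure, GAL4-UAS reporter mRNA by RT-PCR/6-FAM labelling/capillary electrophoresis; positive direction vs DMSO.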
# [9] = ATG_TGFb_CIS: Attagene CIS-FACTORIAL HepG2 Assay for human Transforming Growth Factor (TGF) (AID 2282967); conditions: HepG2 Attagene CIS TGFb reporter, mRNA transcription; actives raise or lower the signal
# Summary of the method: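 Transient MRTU transfection of HepG2 (FuGene 6). Dose 24 h. TriZol RNA, oligo(dT) RT, PCR, 6-FAM primer extension, HpaI cut, CE. Bidirectional fit, DMSO = baseline.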
# [10] = target: Estrogen receptor (Homo sapiens) (UniProt P03372); experiment: ATG_ERa_TRANS: Attagene TRANS-FACTORIAL HepG2 Assay for human Estrogen Receptor alpha (ERa) (AID 2282970; active = hit-call score of the fitted dose curve at least 0.9, where 1 is the maximum); conditions: HepG2 Attagene TRANS ERa GAL4 reporter, mRNA
# Sequence of Estrogen receptor (Homo sapiens) (P03372 whole entry, looked up, the tested form may be a part): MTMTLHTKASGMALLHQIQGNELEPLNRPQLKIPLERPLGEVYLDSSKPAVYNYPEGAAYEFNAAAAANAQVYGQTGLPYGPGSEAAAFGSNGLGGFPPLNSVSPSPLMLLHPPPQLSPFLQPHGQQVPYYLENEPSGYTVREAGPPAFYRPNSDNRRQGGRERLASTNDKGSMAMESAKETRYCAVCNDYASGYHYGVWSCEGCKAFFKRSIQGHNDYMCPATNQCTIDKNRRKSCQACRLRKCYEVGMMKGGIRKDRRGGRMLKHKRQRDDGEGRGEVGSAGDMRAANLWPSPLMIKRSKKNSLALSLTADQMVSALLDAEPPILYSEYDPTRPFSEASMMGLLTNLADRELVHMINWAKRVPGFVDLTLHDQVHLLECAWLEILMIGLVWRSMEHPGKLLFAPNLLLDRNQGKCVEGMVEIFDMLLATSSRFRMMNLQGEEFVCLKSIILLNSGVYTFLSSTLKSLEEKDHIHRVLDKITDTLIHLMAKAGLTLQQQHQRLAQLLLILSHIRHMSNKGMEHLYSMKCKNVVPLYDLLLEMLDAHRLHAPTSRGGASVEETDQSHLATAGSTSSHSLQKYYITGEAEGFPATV
# Summary of the method: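 Cells: HepG2, transiently transfected. Construct: GAL4-UAS reporter units regulated by exogenous NR-Gal4 chimeras. Time: 24 h. Detection: reporter mRNA by RT-PCR, capillary electrophoresis, fluorescence. Baseline: DMSO, upward fitting.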
structure (smiles),measurement,setting,value
OCCOCCN1CCN(C2=Nc3ccccc3Sc3ccccc32)CC1,outcome,[1],inactive
same,AC50,[2],19.5 µM (active)
same,outcome,[3],inactive
same,outcome,[4],inactive
CS(=O)(=O)OCCCCOS(C)(=O)=O,outcome,[1],inactive
same,outcome,[2],inactive
same,outcome,[3],inactive
same,outcome,[5],inactive
C=CCOC(=O)CCCCCC,outcome,[1],inactive
same,outcome,[2],inactive
same,outcome,[6],inactive
same,outcome,[5],inactive
CCCCC1CCC(O)CC1 (stereo unspecified),outcome,[1],inactive
same,outcome,[2],inactive
same,outcome,[3],inactive
same,outcome,[4],inactive
CCCCCCCCCC(=O)OC,outcome,[1],inactive
same,outcome,[3],inactive
C=Cc1ccncc1,outcome,[1],inactive
same,AC50,[2],20.2 µM (active)
same,outcome,[6],inactive
same,outcome,[7],inactive
same,AC50,[3],26.1 µM (active)
same,outcome,[5],inactive
same,outcome,[8],inactive
Cc1ccc(C)o1,outcome,[1],inactive
same,outcome,[2],inactive
same,outcome,[3],inactive
same,outcome,[5],inactive
same,outcome,[4],inactive
same,outcome,[8],inactive
FC(F)(F)COCC(F)(F)F,outcome,[1],inactive
same,outcome,[2],inactive
same,outcome,[6],inactive
same,outcome,[7],inactive
same,outcome,[3],inactive
same,outcome,[5],inactive
same,outcome,[4],inactive
C#CC(C)(O)CC(C)C (stereo unspecified),outcome,[9],inactive
same,outcome,[2],inactive
same,outcome,[6],inactive
same,outcome,[7],inactive
same,outcome,[3],inactive
same,outcome,[5],inactive
CC1C2CC(CC2C2CCCC(O)C2)C1(C)C (stereo unspecified),outcome,[1],inactive
same,outcome,[2],inactive
same,outcome,[3],inactive
CC(C)CCCCCCc1ccc(OCCOCCO)cc1,outcome,[1],inactive
same,outcome,[2],inactive
same,outcome,[10],inactive
same,outcome,[3],inactive
same,outcome,[4],inactive
same,outcome,[8],inactive
CCCCCCCCCCCCS(=O)(=O)Cl,outcome,[1],inactive
same,outcome,[2],inactive
same,outcome,[3],inactive
same,outcome,[5],inactive
Cc1ccc(N)c(S(=O)(=O)O)c1,outcome,[1],inactive
same,outcome,[2],inactive
same,outcome,[3],inactive
O=C1NC2NC(=O)NC2N1 (stereo unspecified),outcome,[1],inactive
same,outcome,[2],inactive
same,outcome,[3],inactive
same,outcome,[5],inactive
same,outcome,[4],inactive
CS(C)=O,outcome,[1],inactive
same,outcome,[3],inactive
same,outcome,[5],inactive
COC(=O)c1ccc([N+](=O)[O-])cc1,outcome,[1],inactive
same,outcome,[9],inactive
same,outcome,[3],inactive
same,outcome,[8],inactive
O=C(O)c1cc(C(=O)O)cc([N+](=O)[O-])c1,outcome,[1],inactive
same,outcome,[2],inactive
same,outcome,[6],inactive
same,outcome,[3],inactive
same,outcome,[5],inactive
same,outcome,[4],inactive
CC1=NN(c2ccc(S(=O)(=O)O)cc2)C(=O)C1,outcome,[1],inactive
same,outcome,[2],inactive
same,outcome,[3],inactive
same,outcome,[5],inactive
same,outcome,[4],inactive
C=Cc1ccc(C)cc1,outcome,[1],inactive
same,outcome,[2],inactive
same,outcome,[6],inactive
same,outcome,[3],inactive
same,outcome,[5],inactive
same,outcome,[4],inactive
CCC(Cl)C(Cl)C(Cl)CC(Cl)C(Cl)C(C)Cl (stereo unspecified),outcome,[1],inactive
same,AC50,[2],3.17 µM (active)
same,outcome,[3],inactive
Cc1cc(CCC(=O)OCCOCCOCCOC(=O)CCc2cc(C)c(O)c(C(C)(C)C)c2)cc(C(C)(C)C)c1O,outcome,[1],inactive
same,outcome,[6],inactive
same,outcome,[3],inactive
same,outcome,[5],inactive
same,outcome,[4],inactive
ON=C1CCCCC1,outcome,[1],inactive
same,outcome,[2],inactive
same,outcome,[6],inactive
same,outcome,[7],inactive
same,outcome,[3],inactive
same,outcome,[4],inactive
CN(C)c1cccc(O)c1,outcome,[1],inactive
same,outcome,[2],inactive
same,outcome,[6],inactive
same,outcome,[3],inactive
same,outcome,[5],inactive
Cc1ccc(OC(=O)c2ccccc2O)cc1,outcome,[1],inactive
same,outcome,[2],inactive
same,outcome,[6],inactive
same,outcome,[3],inactive
same,outcome,[5],inactive
same,outcome,[8],inactive
O=C(O)c1ccc(O)cc1,outcome,[1],inactive
same,outcome,[6],inactive
same,outcome,[7],inactive
same,outcome,[3],inactive
same,outcome,[8],inactive
CCOC(=O)CC(C)O (stereo unspecified),outcome,[1],inactive
same,outcome,[2],inactive
same,outcome,[4],inactive
CCCOC(=O)c1c(Cl)c(Cl)c(Cl)c(Cl)c1C(=O)OCCC,outcome,[1],inactive
same,outcome,[2],inactive
same,outcome,[6],inactive
same,AC50,[3],130 µM (active)
O=C(O)COCC(=O)O,outcome,[1],inactive
same,outcome,[2],inactive
same,outcome,[6],inactive
same,outcome,[3],inactive
same,outcome,[4],inactive
c1ccc2cc(Nc3ccc(Nc4ccc5ccccc5c4)cc3)ccc2c1,outcome,[1],inactive
same,outcome,[2],inactive
same,outcome,[6],inactive
same,outcome,[7],inactive
same,outcome,[3],inactive
same,outcome,[5],inactive
same,outcome,[4],inactive
same,outcome,[8],inactive
O=[N+]([O-])c1cccc(Cl)c1,outcome,[10],inactive
CCN(CCN)c1cccc(C)c1,outcome,[10],inactive
